These results are taken from PubChem BioAssay (NCI).

SMILES strings stand for the structures. The panel holds about 83,000 compounds, 20% with a hit somewhere; the sample as a whole holds those more often.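 Single-dose data. Exposure time 48 hours. Values below 10 considered active.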 Values without a mark were called inactive. Calls of active or inactive are those of the source.

Common to all, as to assay: NCI-60 one-dose screen, 48 h (100 = growth as untreated, 0 = no growth, -100 = all killed)
Common to all, as to details: 10 µM unless noted

Assay [1] concerns HT29 colon.
The subject of assay [2] is SNB-75 CNS.
For assay [3], the system named is SNB-19 CNS.
The subject of assay [4] is U251 CNS.
Assay [5] relates to PC-3 prostate.
For assay [6], the system named is SK-MEL-5 melanoma.
The subject of assay [7] is UACC-62 melanoma.
Assay [8] relates to LOX IMVI melanoma.
Assay [9] has as its system SK-MEL-28 melanoma.
In assay [10] the test system is SK-MEL-2 melanoma.

`COc1ccc(/C=C/C(=O)c2ccc(NC(=O)CSc3nnc(-c4ccc5nc(-c6ccc(Cl)cc6)[nH]c5c4)o3)cc2)cc1`: the growth was 106% in [1]; 98.5% in assay [2]; 106% in [3]; 96% in [4]; 82.5% in assay [5]; 89.7% in assay [6]. The growth in assay [7] was 83.8%; in assay [8] it was 6.79% (active); in [9], 113%; in [10] it was 111%.

For the compound `Cc1cccc(/C=C/c2nn3c(-c4ccco4)nnc3s2)c1`, the growth is 104% in [1]; 100% in assay [2]; 94.1% in assay [3]; 99.1% in assay [4]; 103% in assay [5]; 92% in assay [6]. Moreover, the growth in assay [7] was 94%; in assay [8], 98.1%; in [9] it was 97.3%; in [10], 112%.

With `Cc1c(NC(=O)CSc2nc3sc4c(c3c(=O)n2-c2ccc(Cl)cc2)CCCC4)c(=O)n(-c2ccccc2)n1C`, the growth is 101% in assay [1]; 72.6% in assay [2]; 79.7% in assay [3]; 104% in [4]; 94.4% in [5]; 87.2% in assay [6]. The growth was 83.1% in assay [7], 89.5% in assay [8], 89.2% in [9] and 110% in assay [10].

Regarding `[Cl][Ru].c1ccc(-c2cccc(-c3ccccn3)n2)nc1.c1ccc(-c2ccnc3c2ccc2c(-c4ccccc4)ccnc23)cc1`, the growth in [1] was 21%; in assay [2], 1.93% (active); in [3] it was 23.5%; in assay [4], 31.7%; in assay [5], 23.6%; in [6], 73.1%. The growth is 14.2% in assay [7], 37.4% in [8] and 31.3% in assay [9].

Consider `CS(=O)(=O)c1ccc(-c2nc3ccccn3c2-c2nc3ccc([N+](=O)[O-])cc3[nH]2)cc1`, for which the growth in assay [1] was 109%; in assay [2], 82.9%; in [3] it was 99.6%; in assay [4], 104%; in [5] it was 86.3%; in [6], 95.2%. Moreover, the growth in [7] was 88.6%; in assay [8], 100%; in assay [9] it was 98%.

On to `COc1ccc(N/N=C/c2c(-c3ccc(S(C)(=O)=O)cc3)nc3ccccn23)cc1`, for which the growth in [1] was 64.4%; in assay [2], 62.6%; in assay [3], 78.6%; in assay [4] it was 69.4%; in [5], 29.1%; in assay [6], 59.5%. Further, the results for the growth in [7], in [8] and in assay [9] were 10.8%, 16.6% and 51.5%, respectively.

On to `C#C[C@]1(O)CC[C@H]2[C@@H]3CC=C4c5sc(-c6ccc(F)cn6)nc5CC[C@]4(C)[C@H]3CC[C@@]21C`, for which the growth in [1] is 38.3%; in assay [2], -13.2% (active); in [3] it was 31.5%; in assay [4] it was 15.7%; in [5], 24.2%; in assay [6], 33.4%. The growth in assay [7] is 0.399% (active); in assay [8], -63.9% (active); in [9], -28.5% (active).

Consider `CC(C)(C)OC(=O)N1C(=O)c2c(c3c4ccccc4[nH]c3c3ccc4ccccc4c23)C1=O`, for which the growth in [1] was 51.6%; in [2] it was 79.5%; in assay [3], 97.2%; in [4], 58.8%; in assay [5], 42.8%; in [6], 60.4%. Further, the growth was 60.3% in [7], 57.5% in assay [8] and 63.2% in [9].

Turning to `CCN1C(=S)N(CC)C2C1N=C(SC)N2/N=C/C=C/c1ccccc1[N+](=O)[O-]` (stereo not drawn), the growth in assay [1] is 93.5%; in assay [2], 82.2%; in assay [3] it was 103%; in assay [4], 96.5%; in [5] it was 85%; in assay [6], 96.2%. In addition, the growth was 85.1% in assay [7], 116% in [8], 105% in assay [9] and 123% in [10].

Regarding `CC(=O)c1ccc(Nc2nc(SC(C)C)nc(-c3ccccc3)c2C#N)cc1`, the growth in [1] was 99.6%; in assay [2] it was 92.3%; in [3], 87.2%; in [4], 89.5%; in assay [5], 88.1%; in assay [6] it was 98.1%. Moreover, the growth was 82.3% in assay [7], 95.1% in assay [8], 104% in assay [9] and 117% in assay [10].

`Cc1nc(-c2cc3ccccc3oc2=O)ccc1C(=O)/C=C/c1ccc(Cl)c(Cl)c1`: the growth was 114% in assay [1]; 95.2% in assay [2]; 98.5% in assay [3]; 99.4% in assay [4]; 101% in assay [5]; 105% in assay [6]. For the same compound, the growth in assay [7] was 100%; in assay [8], 86.9%; in assay [9] it was 106%; in assay [10], 134%.

With `CC(C)(C)Nc1nc2c(OCCc3ccccc3)cccn2c1-c1ccc(O)cc1`, the growth is 14.8% in assay [1]; 124% in assay [2]; 68.3% in [3]; 53.1% in assay [4]; 28.8% in assay [5]; 50.6% in assay [6]. The growth in [7] was 70.4%; in assay [8], 34.9%; in assay [9], 66%; in assay [10] it was 85.1%.

In the case of `Cc1ccc(C(=O)Nc2cccc(C(F)(F)F)c2)cc1Nc1nc(-c2cnccn2)nc2c1cnn2C`, the growth was 32.9% in assay [1]; 77.4% in assay [2]; 86% in assay [3]; 82.1% in [4]; 90.1% in [5]; 57.6% in assay [6]. In addition, the growth in assay [7] was 17.9%; in assay [8] it was 62.3%; in assay [9] it was 15.6%.

Regarding `N[C@@H](Cc1cn(-c2c3ccccc3nc3ccccc23)nn1)C(=O)O`, the growth is 107% in assay [1]; 96.7% in [2]; 93.2% in assay [3]; 103% in assay [4]; 99.2% in assay [5]; 101% in [6]. Moreover, the growth in assay [7] is 93.5%; in assay [8], 106%; in [9] it was 100%.
